# Screening results as filed in PubChem.
# LASV entry inh: inhibitors of Lassa virus binding or cell entry; Lassa virus pseudotype entry inhibition, cell reporter; Potency, µM (series often up to 37.9 µM), for inactives: at the top dose activity change, negative = inhibition, hits mostly inhibitors; 300,000 tested, 1.2% active; AID 540256; calls by dose curve; tested in HEK293 cells; note: nearly all actives have a fitted effect of over 50% in size
# Sm TGR block: S. mansoni TGR enzyme inhibition; Potency, µM (titrated, usually from 114 µM), for the others: at the top dose activity change, negative = inhibition, usual class: inhibitors; Q962Y6; 360,000 tested, 3% active; purified TGR, DTNB reduction, TNB absorbance 405 nm; AID 485364; active = well fitted inhibition curve with a large enough effect; inconclusive = small, poorly fitted or top-dose-only effect; inactive = no such curve, though single readings can be large or run the other way; note: nearly all actives have a fitted effect of over 60% in size
#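 TGR 20 nM + NADPH 100 uM (dispensed conc.), cpd preinc 15 min RT; start with NADPH (500 uM addition) then DTNB (15 mM addition). Kinetic TNB absorbance, 405 nm filter. Four-parameter Hill fit across titration.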
# Marburg entry inh: Marburg virus entry inhibition; Marburg virus pseudotyped entry inhibition, cell reporter; Potency, µM (series often up to 37.8 µM), inactives show at the top dose activity change, negative = inhibition, hits mostly inhibitors; 300,000 tested, 1.8% active; calls by dose curve; tested in HEK293 cells
# FMDV antiviral: foot and mouth disease virus antiviral activity; FMDV antiviral cell-based qHTS; Potency, µM (highest dose often 57.9 µM), inactives show at the highest dose activity change, negative = inhibition, usual class: inhibitors; 410,000 tested, 1.2% active; calls by dose curve; tested in HEK293T cells; note: read-out not given here; nearly all actives have a fitted effect of over 45% in size
# VACV Venus inh: inhibitors of vaccinia virus (Venus reporter). 330,000 tested, 0.46% active. Vaccinia virus Venus reporter expression, fluorescence. Potency, µM (highest dose often 36.5 µM), inactives show top-dose activity change, negative = inhibition, usual class: inhibitors. AID 720580; calls by dose curve; tested in A549 cells; note: nearly all actives have a fitted effect of over 30% in size
# VACV mCherry inh: inhibitors of vaccinia virus infection (mCherry reporter signal) | Vaccinia virus mCherry reporter infection, fluorescence | Potency, µM (top dose mostly 36.5 µM), inactives show top-dose activity change, negative = inhibition, most hits filed as inhibitors | 310,000 tested, 0.63% active; calls by dose curve; tested in A549 cells; note: nearly all actives have a fitted effect of over 35% in size
# * marks the source's active call; other numbers are inactive results; i = inactive; ? = inconclusive; · = no result given; ! = repeats disagree; [ ] = another dose, or the depositor's remark. In the library only some 5.4% were active in any assay of this set; here they are far more common. % is set by controls: 0 for no effect and ±100 for the full control effect; potency is the fitted concentration of half-maximal effect.
SMILES,LASV entry inh,Sm TGR block,Marburg entry inh,FMDV antiviral,VACV Venus inh,VACV mCherry inh
Clc1ccc(-n2nnnc2-c2cnc(-c3ccncc3)nc2-c2cccs2)cc1,?,-1%,?,-2%,·,·
O=C(NCc1ccccn1)c1cc2n(n1)C(C(F)(F)F)CC(c1ccco1)N2 (stereo unspecified),-1%,40µM*,40%,-11%,3%,·
COc1ccc(CCNC(=O)C(=O)NCCC2CCCCN2S(=O)(=O)c2cccs2)cc1 (stereo unspecified),?,-1%,-17%,32µM*,-22%,?
Cc1cnc(-n2ncc(C(=O)N(C)C3CCOC3)c2C)nc1-c1ccc(F)cc1 (stereo unspecified),·,·,·,26%,8%,-11%
Cn1cnc([N+](=O)[O-])c1Sc1nc(N)nc2c1ncn2C1OC(CO)C(O)C1O (stereo unspecified),2.8µM*,·,?,?,?,?
CN(C)S(=O)(=O)c1cccc(NC(=O)Cc2ccc(Cl)cc2)c1,13µM*,1%,-17%,?,-23%,-9%
CCCCOc1ccc(/C(O)=C2/C(=O)C(=O)N(CCCOC)C2c2ccncc2)cc1 (stereo unspecified),-10%,-6%,0%,10%,-6%,·
C[C@@]12CCC=C[C@H]1[C@H](c1ccccc1Br)N(Cc1ccccc1)C2=O,·,·,·,?,-2%,i
Cc1cccc(NC(=O)CSc2nc(=O)n(CCN3CCOCC3)c3c2CCC3)c1,-14%[46.1 µM],3%,·,-12%,-4%[7.34 µM],-3%[7.34 µM]
Cc1cccc(N(CC(=O)NCCSCc2ccco2)S(=O)(=O)c2ccccc2)c1,?,32µM*,?,-5%,-30%,?
CC(OC(=O)c1ccccc1C(=O)N(C)c1ccccc1)C(=O)Nc1ccc(C(N)=O)cc1 (stereo unspecified),?,-7%,26%,-5%,-11%,i
COc1ccc(/C=N/N=C2/NC(=O)C(CC(=O)O)S2)cc1OCc1ccccc1Cl (stereo unspecified),-13%,3%,-26%,-13%,-3%,-11%
COc1ccc(Nc2ncnc3c2cnn3Cc2ccccc2)cc1OC,?,7%,?,·,-26%,-1%
COc1ccc(CC(=O)NCC(c2ccc(N(C)C)cc2)N2CCOCC2)cc1OC (stereo unspecified),1%[46.1 µM],-15%,·,-17%,-2%,-6%
CCOC(=O)/C(C#N)=C1/C=C(C)NC(c2ccccc2O)=N1,?,6%,?,?,10µM*,?
O=C(N/N=C/c1ccccc1C(=O)O)c1ccc(COc2cccc3cccnc23)cc1,20%,1%,?,14%,0%,-2%
Cc1ccc(C)n1-c1cccc(NC(=O)c2ccccc2)c1,-4%,?,8%,?,-16%,?
Cc1ncc2c(c1CNC(=O)c1ccc3c(c1)OCO3)CCN(C(=O)C1Cc3ccccc3O1)C2 (stereo unspecified),·,·,·,-7%,13%,-2%
NNC(=O)C1=NN=C(C23CC4CC(CC(C4)C2)C3)C1,·,·,17%[46.1 µM],·,·,·
COc1c(O)c(=O)n2c3ccccc3c3ccnc1c32,·,4µM*,·,-27%,-1%,4%
CCN(CC)CCNc1nc(-n2nc(C)cc2C)nc2sc3c(c12)CC(C)(C)OC3,7.9µM*,9%,?,1%,?,?
COC(=O)N[C@@H](C=Cc1ccccc1)C[N+](=O)[O-],·,·,7%[14.2 µM],·,·,·
COc1ccc(CNC(=O)Cn2ncn3c(cc4ccccc43)c2=O)cc1,-20%,0%,19%[46.1 µM],-18%,-8%,i
COc1cc(/C=C2\COC/C(=C\c3cc(OC)c(OC)c(OC)c3)C2=O)cc(OC)c1OC,?,?,?,3.5µM*,?,?
Cc1ccc(C(=O)NN2C(=O)C3C4C=CC(C4)[C@@H]3C2=O)cc1 (stereo partly specified),·,-17%,·,27%,·,·
SMILES,LASV entry inh,Sm TGR block,Marburg entry inh,FMDV antiviral,VACV Venus inh,VACV mCherry inh
O=C(NN1C(=O)C2C3C=CC(O3)C2C1=O)c1cccc(O)c1 (stereo unspecified),6%,20µM*,-15%,-5%,4%,-12%
Cc1ncc2c(c1CNS(=O)(=O)N(C)C)CCN(C(=O)/C=C/c1ccccc1F)C2,·,·,·,-4%,-9%,-19%
CCC1CCCCN1C(=O)COc1ccccc1NC(C)=O (stereo unspecified),-25%,50µM*,4%[46.1 µM],-20%,3%,-1%
Cc1ccc(NC(=O)c2oc3ccc(S(=O)(=O)N4CCC5(CC4)OCCO5)cc3c2C)c(C)c1,-10%[46.1 µM],5%,·,?,-20%,i
Cc1ccccc1C1(CC(=O)N2CCCCC2C)CC(=O)N(Cc2cccnc2)C1=O (stereo unspecified),·,·,·,6%,3%,-10%
O=C(CCl)Nc1nccs1,·,3.2µM*,·,?,·,·
CCOCCn1ccc2c(OCC(=O)Nc3ccc(OC)c(OC)c3)cccc2c1=O,-9%,9%,?,25µM*,-13%,-10%
Cc1ccnc2ccc3ccccc3c12,·,·,·,·,-31%,-12%
CCN(C(=O)CSc1nc(-c2ccccc2)no1)c1cccc(C)c1,0%[46.1 µM],-24%,-26%[46.1 µM],?,?,2.8µM*
O=S(=O)(c1ccc(Br)cc1)c1nc(-c2ccco2)oc1NCCCn1ccnc1,-1%,22µM*,-1%,40%,-9%,i
COc1ccc(NC(=O)CSc2oc(-c3ccco3)nc2S(=O)(=O)c2ccccc2)c(OC)c1,-3%[46.1 µM],-29%,-17%[46.1 µM],-22%,-7%,-16%
CC(C)OC(=O)c1cc2c(ccn2C)n1CC(=O)N(Cc1ccccc1)c1ccccc1,3.2µM*,-23%,2.5µM*,-21%,-18%,?
CCOC(=O)Nc1cccnc1Sc1ccc(Cl)cc1,20%[46.1 µM],·,-12%[46.1 µM],-3%,2%,20%
CCC(C)C1=CC(=Nc2c(C)n(C)n(-c3ccccc3)c2=O)C=C(C(C)CC)C1=O (stereo unspecified),20%[46.1 µM],-20%,?,-7%,-11%,-16%
CCN(CC)c1ccc(S(=O)(=O)N2CCOCC2)cc1NC(=O)COC(=O)/C=C/c1ccc(C)o1,?,32µM*,?,-11%,-8%,-21%
Cc1cccc(NC(=S)N/N=C/c2ccc([N+](=O)[O-])s2)c1,16µM*,0%,?,-12%,22µM*,11µM*
CN(C)c1ncnc2c1ncn2C1OC(CO)C(O)C1O (stereo unspecified),?,1%,?,-18%,10µM*,13µM*
O=C(c1ccc(Cl)c([N+](=O)[O-])c1)N(Cc1ccc(F)cc1)C1CCS(=O)(=O)C1 (stereo unspecified),4%,-16%,-15%,-12%,-9%,-12%
COc1cc(=O)n2c(c1C(=O)N(C)Cc1nonc1C)CCN(C(=O)c1cccc(C)c1C)CC2,·,·,·,13%,0%,i
O=C(NCCc1nc2ccccc2n1CCCOc1ccc2ccccc2c1)C1CCCCC1,·,·,·,·,?,3.2µM*
CC(C)c1cnc2c(c1SCc1cccc(C(F)(F)F)c1)c(=O)n(C)c(=O)n2C,16%[46.1 µM],-4%,·,?,-11%,-4%
COC(=O)[C@@H]1[C@@H](C#N)C2(c3ccccc3-c3ccccc32)N(c2ccc(Cl)cc2)N1C#N,?,?,?,25µM*,?,?
Cc1ccc(S(=O)(=O)N2CCN(c3nc(CN4CCCC4)nc4sc(C)c(C)c34)CC2)cc1,·,3%,·,-22%,·,·
CCOc1ccc(C(NC(=O)CC)c2c(O)ccc3ccccc23)cc1 (stereo unspecified),·,2%,·,12%,·,·
